PubChem BioAssay (EPA / NIEHS)
Calls of active or inactive are those of the source. Rule for the calls: active = hit-call score of the fitted dose curve at least 0.9, where 1 is the maximum; inactive = score below 0.9.

Columns and labels:
[1] = molecular target: Hepatocyte nuclear factor 3-beta (Homo sapiens) (UniProt Q9Y261); test: ATG_FoxA2_CIS: Attagene CIS-FACTORIAL HepG2 Assay for human Forkhead box A2 (FOXA2) (AID 2282942); conditions: HepG2 cis-reporter transcription factor activity, 24 h; actives raise or lower the signal
Summary of the method: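 Endogenous transcription factor activity was read in HepG2 cells carrying transiently transfected cis-promoter reporter units. After 24 h dosing, reporter mRNA was quantified by RT-PCR and capillary electrophoresis, and values fitted bidirectionally versus DMSO.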

[2] = ATG_GATA_CIS: Attagene CIS-FACTORIAL HepG2 Assay for human GATA Binding Protein (AID 2282944); conditions: HepG2 GATA cis-element reporter, Attagene multiplex mRNA; actives raise or lower the signal
Summary of the method: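 Reporter transcripts from a GATA cis-regulated unit, among multiplexed reporters in transfected HepG2 cells, were measured by RT-PCR with capillary electrophoresis after 24 h dosing. Induction or loss scored relative to DMSO.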

[3] = molecular target: Bile acid receptor (Homo sapiens) (UniProt Q96RI1); test: ATG_IR1_CIS: Attagene CIS-FACTORIAL HepG2 Assay for human Nuclear Receptor Subfamily 1 Group H Member 4 (NR1H4), IR1 submotif (AID 2282946); conditions: IR1 reporter transcription, actives raise or lower the signal
Summary of the method: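 Fluorescence of capillary-separated, HpaI-digested RT-PCR reporter products gave IR1-element mRNA induction in HepG2 cells 24 h after dosing. Endogenous transcription factors drove the cis-regulated reporters; activity was fitted bidirectionally against DMSO.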

[4] = ATG_ISRE_CIS: Attagene CIS-FACTORIAL HepG2 Assay for human Interferon Regulatory Factor 1 (IRF1) binding to an Interferon-Stimulated Response Element (ISRE) (AID 2282948); conditions: HepG2 ISRE cis-reporter (Attagene), mRNA transcription readout; actives raise or lower the signal
Summary of the method: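 Uses HepG2 liver cells transfected with cis-regulated reporters and measures mRNA 24 h post-dosing through RT-PCR, primer-extension labelling and capillary electrophoresis, with DMSO as negative control.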

[5] = ATG_M_32_CIS: Attagene CIS-FACTORIAL HepG2 Assay for M32 Transcription Factor (Internal Marker) (AID 2282949); conditions: HepG2 Attagene cis-factorial M32 reporter, mRNA; actives raise or lower the signal;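 note: background control marker of the multiplexed CIS panel rather than a real target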
Summary of the method: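 HepG2 transfectants (cis-regulated reporter transcription units) dosed 24 h. Reporter mRNA by RT-PCR plus CE, analysed as gain or loss relative to DMSO.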

[6] = ATG_M_06_CIS: Attagene CIS-FACTORIAL HepG2 Assay for M06 Transcription Factor (Internal Marker) (AID 2282950); conditions: HepG2 Attagene CIS-FACTORIAL M06 internal marker reporter; actives raise or lower the signal
Summary of the method: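 Serves as a background control readout. Transfected HepG2 exposed to compounds for 24 h, then reporter transcripts quantified by fluorescent RT-PCR and capillary electrophoresis. Both directions fitted against DMSO baseline.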

[7] = molecular target: Hypoxia-inducible factor 1-alpha (Homo sapiens) (UniProt Q16665); test: ATG_HIF1a_CIS: Attagene CIS-FACTORIAL HepG2 Assay for human Hypoxia Inducible Factor 1 (HIF1A) (AID 2282951); conditions: HepG2 Attagene cis-factorial HIF1a reporter transcription; actives raise or lower the signal
Summary of the method: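 Measures endogenous transcription-factor activity through cis-regulated reporter mRNA in HepG2. Cells dosed 24 h; transcripts quantified by RT-PCR with 6-FAM-labelled products separated by capillary electrophoresis; DMSO serves as negative control.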

[8] = molecular target: Hepatocyte nuclear factor 6 (Homo sapiens) (UniProt Q9UBC0); test: ATG_HNF6_CIS: Attagene CIS-FACTORIAL HepG2 Assay for human Hepatocyte Nuclear Factor 6 (HNF6) (AID 2282952); conditions: HepG2 Attagene cis-factorial HNF6 reporter transcription; actives raise or lower the signal
Summary of the method: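 First, HepG2 cells were transfected with the multiplexed cis reporter library and dosed with chemical for 24 h. Next, RNA was reverse-transcribed, PCR-amplified and fluorescently labelled. Finally, HpaI-digested fragments were read by capillary electrophoresis.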

[9] = molecular target: Heat shock factor protein 1 (Homo sapiens) (UniProt Q00613); test: ATG_HSE_CIS: Attagene CIS-FACTORIAL HepG2 Assay for human Heat Shock Transcription Factor 1 (HSE) (AID 2282953); conditions: HepG2 HSE cis-reporter, Attagene RNA transcription; actives raise or lower the signal
Summary of the method: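 Endogenous transcription factor activity in transiently transfected HepG2, read as reporter mRNA by RT-PCR with fluorescent capillary electrophoresis after 24 h. Gain or loss of signal fitted versus DMSO baseline.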

[10] = ATG_MRE_CIS: Attagene CIS-FACTORIAL HepG2 Assay for human Metal Responsive Element (MRE) (AID 2282954); conditions: HepG2 MRE cis-reporter transcription, Attagene multiplex; actives raise or lower the signal
Summary of the method: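 Measured here is mRNA induction from an MRE cis-element reporter in HepG2 after 24 h, quantified by fluorescence of labelled RT-PCR products on capillary electrophoresis; gain- and loss-of-signal fits use DMSO as baseline.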

[11] = ATG_PBREM_CIS: Attagene CIS-FACTORIAL HepG2 Assay for human Phenobarbital-responsive Enhancer Module (PBREM) (AID 2282955); conditions: HepG2 PBREM cis-reporter, Attagene multiplexed transcription; actives raise or lower the signal
Summary of the method: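 Fluorescence of labelled reporter cDNA fragments, resolved by capillary electrophoresis, gives mRNA induction in transfected HepG2 cells treated for 24 h; DMSO serves as negative control and baseline.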

[12] = molecular target: Paired box protein Pax-6 (Homo sapiens) (UniProt P26367); test: ATG_Pax6_CIS: Attagene CIS-FACTORIAL HepG2 Assay for human Paired Box 6 (PAX6) (AID 2282956); conditions: HepG2 CIS-FACTORIAL PAX6 reporter transcription, RNA readout; actives raise or lower the signal
Summary of the method: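 DMSO-referenced bidirectional fits of reporter mRNA fluorescence; HepG2 with transient cis-promoter MRTUs, 24 h post-dose, RT-PCR plus capillary electrophoresis detection.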

[13] = ATG_PXRE_CIS: Attagene CIS-FACTORIAL HepG2 Assay for human Pregnane X Receptor Element (PXRE) (AID 2282957); conditions: HepG2 Attagene CIS-FACTORIAL PXRE reporter, mRNA; actives raise or lower the signal
Summary of the method: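 After a 24 h chemical incubation, total RNA from transfected HepG2 cells was reverse-transcribed and reporter cDNA amplified, FAM-labeled, HpaI-digested and sized by capillary electrophoresis. DMSO served as baseline for bidirectional curve fitting.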

[14] = ATG_Sox_CIS: Attagene CIS-FACTORIAL HepG2 Assay for human SRY-box transcription factor (SOX) (AID 2282960); conditions: HepG2 Attagene cis-factorial SOX reporter, mRNA; actives raise or lower the signal
Summary of the method: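 Transient MRTU transfection of HepG2; 24 h compound incubation; TriZol RNA, oligo(dT) RT, PCR, 6-FAM primer extension, HpaI cut, CE. Bidirectional fit, DMSO = baseline.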

[15] = ATG_FoxO_CIS: Attagene CIS-FACTORIAL HepG2 Assay for human Forkhead box O (FoxO) (AID 2282943); conditions: HepG2 Attagene cis-reporter, FoxO element, mRNA; actives raise or lower the signal
Summary of the method: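 Read-out: fluorescence of 6-FAM-labelled reporter cDNA fragments resolved by capillary electrophoresis. Transiently transfected HepG2 cells were dosed for 24 h; activity fitted in both directions relative to DMSO controls.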

[16] = ATG_GLI_CIS: Attagene CIS-FACTORIAL HepG2 Assay for human Zinc Finger Protein GLI1 (AID 2282945); conditions: HepG2, Attagene cis-factorial reporter mRNA, GLI element; actives raise or lower the signal
Summary of the method: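 Transiently transfected HepG2 cells report endogenous transcription factor activity via cis-element-driven reporter units. After 24 h compound exposure, reporter mRNA was measured by RT-PCR with capillary electrophoresis; bidirectional fitting against DMSO baseline.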

[17] = ATG_GRE_CIS: Attagene CIS-FACTORIAL HepG2 Assay for human Glucocorticoid Response Elements (GRE) (AID 2282947); conditions: HepG2 GRE cis-reporter, Attagene multiplex mRNA; actives raise or lower the signal
Summary of the method: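 Fluorescence intensity of reporter-specific cDNA fragments, separated by capillary electrophoresis, provides the signal. Constructs carry cis-regulating promoters in transiently transfected HepG2 liver cells; 24 h incubation; fitting is bidirectional against DMSO.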

[18] = ATG_PPRE_CIS: Attagene CIS-FACTORIAL HepG2 Assay for human Peroxisome Proliferator-activated Response Element (PPRE) (AID 2282958); conditions: HepG2 PPRE cis-element reporter, Attagene transcription factor profiling; actives raise or lower the signal
Summary of the method: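 Cells are first transfected transiently with the multiplexed reporter library, then dosed for 24 h. Total RNA is reverse-transcribed, amplified, fluorescently end-labeled and HpaI-cut before capillary electrophoresis; activity is fitted bidirectionally against DMSO controls.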

[19] = ATG_RORE_CIS: Attagene CIS-FACTORIAL HepG2 Assay for human RAR-related Orphan Receptor Element (RORE) (AID 2282959); conditions: HepG2 Attagene cis-factorial RORE reporter, mRNA; actives raise or lower the signal
Summary of the method: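 Cells were HepG2 carrying transfected cis-regulated reporter constructs, dosed for 24 hours. Total RNA was reverse-transcribed and reporter cDNA amplified, fluorescently labeled and sized by capillary electrophoresis. Activity was fitted bidirectionally relative to DMSO.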

Measured: AC50

Chain of Hepatocyte nuclear factor 3-beta (Homo sapiens) (Q9Y261 whole entry, looked up): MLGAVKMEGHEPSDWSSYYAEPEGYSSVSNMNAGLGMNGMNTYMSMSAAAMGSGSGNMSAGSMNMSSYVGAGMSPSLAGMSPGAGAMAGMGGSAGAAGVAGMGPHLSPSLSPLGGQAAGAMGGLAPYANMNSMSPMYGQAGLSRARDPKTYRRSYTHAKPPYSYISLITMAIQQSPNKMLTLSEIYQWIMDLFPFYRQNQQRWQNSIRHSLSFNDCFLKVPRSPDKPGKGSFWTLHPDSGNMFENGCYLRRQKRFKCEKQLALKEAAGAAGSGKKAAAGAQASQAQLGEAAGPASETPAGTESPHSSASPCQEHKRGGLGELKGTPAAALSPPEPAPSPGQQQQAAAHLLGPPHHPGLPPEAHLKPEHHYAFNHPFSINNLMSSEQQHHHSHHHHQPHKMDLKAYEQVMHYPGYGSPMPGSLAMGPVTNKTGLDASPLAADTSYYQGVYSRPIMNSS
Chain of Bile acid receptor (Homo sapiens) (Q96RI1 whole entry, looked up): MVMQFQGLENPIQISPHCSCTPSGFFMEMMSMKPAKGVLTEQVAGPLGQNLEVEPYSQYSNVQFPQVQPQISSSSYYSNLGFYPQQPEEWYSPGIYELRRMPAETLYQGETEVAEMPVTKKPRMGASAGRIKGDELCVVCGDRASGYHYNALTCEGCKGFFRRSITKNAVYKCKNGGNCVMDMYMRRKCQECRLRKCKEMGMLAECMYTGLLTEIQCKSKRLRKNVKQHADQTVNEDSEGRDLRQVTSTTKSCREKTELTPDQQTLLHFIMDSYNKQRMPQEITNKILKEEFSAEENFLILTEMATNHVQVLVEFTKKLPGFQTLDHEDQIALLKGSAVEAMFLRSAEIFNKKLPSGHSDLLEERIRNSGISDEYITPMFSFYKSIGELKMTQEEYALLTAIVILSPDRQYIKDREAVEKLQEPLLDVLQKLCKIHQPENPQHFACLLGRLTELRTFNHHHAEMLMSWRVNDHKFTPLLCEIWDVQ
Chain of Heat shock factor protein 1 (Homo sapiens) (Q00613 whole entry, looked up): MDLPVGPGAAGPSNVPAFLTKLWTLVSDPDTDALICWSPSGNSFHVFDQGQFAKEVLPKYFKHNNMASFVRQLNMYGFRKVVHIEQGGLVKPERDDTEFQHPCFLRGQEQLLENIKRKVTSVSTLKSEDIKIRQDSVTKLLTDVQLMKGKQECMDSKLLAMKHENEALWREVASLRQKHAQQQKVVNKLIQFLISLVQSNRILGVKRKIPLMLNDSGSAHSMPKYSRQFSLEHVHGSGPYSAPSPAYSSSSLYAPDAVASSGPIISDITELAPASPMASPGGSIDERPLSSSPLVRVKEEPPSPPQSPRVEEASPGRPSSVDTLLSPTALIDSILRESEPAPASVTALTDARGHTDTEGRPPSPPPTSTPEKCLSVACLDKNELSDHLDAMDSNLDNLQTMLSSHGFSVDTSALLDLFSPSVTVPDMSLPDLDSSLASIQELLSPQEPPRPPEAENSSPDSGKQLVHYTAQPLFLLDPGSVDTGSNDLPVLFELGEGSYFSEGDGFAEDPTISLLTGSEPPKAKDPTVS
Chain of Paired box protein Pax-6 (Homo sapiens) (P26367 whole entry, looked up): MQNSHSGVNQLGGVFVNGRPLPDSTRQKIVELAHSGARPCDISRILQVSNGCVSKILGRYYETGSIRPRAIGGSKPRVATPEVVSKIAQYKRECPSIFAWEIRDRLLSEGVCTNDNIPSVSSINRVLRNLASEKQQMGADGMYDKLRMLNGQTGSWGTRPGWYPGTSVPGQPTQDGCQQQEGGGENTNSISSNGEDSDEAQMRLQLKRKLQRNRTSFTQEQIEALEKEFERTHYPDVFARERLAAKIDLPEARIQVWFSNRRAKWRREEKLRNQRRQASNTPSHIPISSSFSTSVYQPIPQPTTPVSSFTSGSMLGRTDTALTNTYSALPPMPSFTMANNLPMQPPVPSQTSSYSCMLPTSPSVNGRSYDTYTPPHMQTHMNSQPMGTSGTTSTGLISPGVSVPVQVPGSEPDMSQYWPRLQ
Chain of Hypoxia-inducible factor 1-alpha (Homo sapiens) (Q16665 whole entry, looked up): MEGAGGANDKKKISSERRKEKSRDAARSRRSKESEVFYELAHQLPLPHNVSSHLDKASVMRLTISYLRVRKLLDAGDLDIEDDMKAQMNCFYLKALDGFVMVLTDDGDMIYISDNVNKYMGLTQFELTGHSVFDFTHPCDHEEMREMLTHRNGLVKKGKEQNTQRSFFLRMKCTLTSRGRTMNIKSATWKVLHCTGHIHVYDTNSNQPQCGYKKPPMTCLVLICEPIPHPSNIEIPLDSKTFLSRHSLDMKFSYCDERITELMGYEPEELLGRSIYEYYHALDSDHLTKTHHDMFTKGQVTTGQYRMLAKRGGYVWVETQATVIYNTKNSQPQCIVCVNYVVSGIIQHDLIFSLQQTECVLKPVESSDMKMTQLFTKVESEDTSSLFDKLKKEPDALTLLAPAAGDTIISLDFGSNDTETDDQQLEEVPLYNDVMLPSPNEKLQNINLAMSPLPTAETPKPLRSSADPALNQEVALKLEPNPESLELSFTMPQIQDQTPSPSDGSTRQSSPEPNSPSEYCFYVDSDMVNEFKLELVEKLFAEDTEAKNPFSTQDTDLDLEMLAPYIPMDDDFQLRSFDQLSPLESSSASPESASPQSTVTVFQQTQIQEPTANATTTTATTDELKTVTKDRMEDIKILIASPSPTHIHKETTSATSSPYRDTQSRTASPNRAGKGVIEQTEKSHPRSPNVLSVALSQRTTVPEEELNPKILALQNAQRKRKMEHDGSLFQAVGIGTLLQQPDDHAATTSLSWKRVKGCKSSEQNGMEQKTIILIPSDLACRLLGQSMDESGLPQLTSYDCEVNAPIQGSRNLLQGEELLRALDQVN
Chain of Hepatocyte nuclear factor 6 (Homo sapiens) (Q9UBC0 whole entry, looked up, the tested form may be a part): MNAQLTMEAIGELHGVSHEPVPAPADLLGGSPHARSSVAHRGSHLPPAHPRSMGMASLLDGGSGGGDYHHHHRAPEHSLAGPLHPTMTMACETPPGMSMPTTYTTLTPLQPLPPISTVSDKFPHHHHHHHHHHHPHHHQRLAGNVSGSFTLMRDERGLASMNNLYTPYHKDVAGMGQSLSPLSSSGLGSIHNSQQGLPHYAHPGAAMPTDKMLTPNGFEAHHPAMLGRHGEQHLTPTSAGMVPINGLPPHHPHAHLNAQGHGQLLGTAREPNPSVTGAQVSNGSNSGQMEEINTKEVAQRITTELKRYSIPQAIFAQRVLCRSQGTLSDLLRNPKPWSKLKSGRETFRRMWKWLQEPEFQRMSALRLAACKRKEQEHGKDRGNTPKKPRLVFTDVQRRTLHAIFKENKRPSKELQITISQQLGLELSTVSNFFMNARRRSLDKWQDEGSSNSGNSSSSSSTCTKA

O=C(O)Cc1ccccc1
not listed: [15] | [16] | [17] | [18] | [19]
inactive: all other assays above

CCSC(C)CC1CC(=O)C(C(CC)=NOC/C=C/Cl)=C(O)C1 (centres undefined)
active: [13] 5.61 µM
not listed: [10] | [11] | [19]
inactive: all other assays above

c1cc[c]([Hg][c]2ccccc2)cc1
not listed: [10] | [11] | [16] | [19]
inactive: all other assays above

C[C@H]1CCCC(=O)CCC/C=C/c2cc(O)cc(O)c2C(=O)O1
active: [15] 10.3 µM | [4] 16.8 µM | [9] 23.7 µM | [10] 33.1 µM | [11] 5.35 µM | [13] 0.665 µM
not listed: [3] | [6] | [17]
inactive: all other assays above

CCN1CCC2(CC1)COc1cc3c(cc12)N(C(=O)c1ccc(-c2ccc(-c4nnc(C)o4)cc2C)cc1)CC3
not listed: [17]
inactive: all other assays above

COc1cc(OC)nc(NC(=O)NS(=O)(=O)c2ncccc2C(=O)N(C)C)n1
not listed: [3] | [16]
inactive: all other assays above

CCC(=O)C(CC(C)N(C)C)(c1ccccc1)c1ccccc1 (centres undefined)
active: [13] 18.6 µM
not listed: [10]
inactive: all other assays above
